# Experimental data taken from article PMC11066047.
# Tests used:
# [1] = molecular target: Proteasome subunit alpha type-3 (UniProt P23638); assay: cross-link between two proteins; cross-linking mass spectrometry
# [2] = molecular target: Proteasome subunit beta type-3 (UniProt P25451); assay: as above
# [3] = molecular target: Proteasome subunit alpha type-6 (UniProt P40302); assay: as above
# [4] = molecular target: Protein transport protein SBH2 (UniProt P52871); assay: as above
# [5] = molecular target: Ribosome biogenesis protein BMS1 (UniProt Q08965); assay: cross-link between two proteins
# Chain of Ribosome biogenesis protein BMS1 (Q08965 whole entry): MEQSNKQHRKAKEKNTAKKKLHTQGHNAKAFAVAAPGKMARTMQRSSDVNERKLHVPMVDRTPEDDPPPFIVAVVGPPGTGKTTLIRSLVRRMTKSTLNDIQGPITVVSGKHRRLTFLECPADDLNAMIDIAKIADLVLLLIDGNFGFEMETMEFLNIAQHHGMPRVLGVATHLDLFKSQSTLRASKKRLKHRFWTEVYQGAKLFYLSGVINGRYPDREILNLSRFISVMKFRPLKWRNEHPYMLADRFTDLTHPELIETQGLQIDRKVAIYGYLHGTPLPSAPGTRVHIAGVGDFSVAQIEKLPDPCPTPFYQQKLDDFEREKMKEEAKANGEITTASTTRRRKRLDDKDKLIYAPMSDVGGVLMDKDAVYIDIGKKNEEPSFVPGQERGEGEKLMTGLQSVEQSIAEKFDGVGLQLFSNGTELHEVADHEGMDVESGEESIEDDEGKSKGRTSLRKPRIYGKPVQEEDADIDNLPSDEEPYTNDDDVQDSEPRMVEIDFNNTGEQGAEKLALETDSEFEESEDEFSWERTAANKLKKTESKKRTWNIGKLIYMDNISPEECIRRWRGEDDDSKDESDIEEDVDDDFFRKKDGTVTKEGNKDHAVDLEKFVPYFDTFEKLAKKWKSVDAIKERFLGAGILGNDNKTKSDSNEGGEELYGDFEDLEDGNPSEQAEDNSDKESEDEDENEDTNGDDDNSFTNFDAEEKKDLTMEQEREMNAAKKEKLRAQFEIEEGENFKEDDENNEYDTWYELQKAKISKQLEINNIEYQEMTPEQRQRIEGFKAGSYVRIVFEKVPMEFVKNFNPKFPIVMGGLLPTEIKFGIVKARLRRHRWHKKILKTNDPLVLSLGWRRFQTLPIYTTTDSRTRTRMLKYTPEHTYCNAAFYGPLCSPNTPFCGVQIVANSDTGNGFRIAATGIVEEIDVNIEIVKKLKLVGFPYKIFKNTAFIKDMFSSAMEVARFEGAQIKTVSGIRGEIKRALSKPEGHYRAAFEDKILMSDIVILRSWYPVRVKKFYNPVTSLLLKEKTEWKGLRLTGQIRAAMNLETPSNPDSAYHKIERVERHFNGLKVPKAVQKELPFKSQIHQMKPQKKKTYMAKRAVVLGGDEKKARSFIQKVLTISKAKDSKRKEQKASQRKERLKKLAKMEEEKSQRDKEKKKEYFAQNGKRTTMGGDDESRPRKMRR
# [6] = molecular target: Ribosome biogenesis protein MAK21 (UniProt Q12176); assay: cross-link between two proteins; cross-linking mass spectrometry
# Chain of Ribosome biogenesis protein MAK21 (Q12176 whole entry): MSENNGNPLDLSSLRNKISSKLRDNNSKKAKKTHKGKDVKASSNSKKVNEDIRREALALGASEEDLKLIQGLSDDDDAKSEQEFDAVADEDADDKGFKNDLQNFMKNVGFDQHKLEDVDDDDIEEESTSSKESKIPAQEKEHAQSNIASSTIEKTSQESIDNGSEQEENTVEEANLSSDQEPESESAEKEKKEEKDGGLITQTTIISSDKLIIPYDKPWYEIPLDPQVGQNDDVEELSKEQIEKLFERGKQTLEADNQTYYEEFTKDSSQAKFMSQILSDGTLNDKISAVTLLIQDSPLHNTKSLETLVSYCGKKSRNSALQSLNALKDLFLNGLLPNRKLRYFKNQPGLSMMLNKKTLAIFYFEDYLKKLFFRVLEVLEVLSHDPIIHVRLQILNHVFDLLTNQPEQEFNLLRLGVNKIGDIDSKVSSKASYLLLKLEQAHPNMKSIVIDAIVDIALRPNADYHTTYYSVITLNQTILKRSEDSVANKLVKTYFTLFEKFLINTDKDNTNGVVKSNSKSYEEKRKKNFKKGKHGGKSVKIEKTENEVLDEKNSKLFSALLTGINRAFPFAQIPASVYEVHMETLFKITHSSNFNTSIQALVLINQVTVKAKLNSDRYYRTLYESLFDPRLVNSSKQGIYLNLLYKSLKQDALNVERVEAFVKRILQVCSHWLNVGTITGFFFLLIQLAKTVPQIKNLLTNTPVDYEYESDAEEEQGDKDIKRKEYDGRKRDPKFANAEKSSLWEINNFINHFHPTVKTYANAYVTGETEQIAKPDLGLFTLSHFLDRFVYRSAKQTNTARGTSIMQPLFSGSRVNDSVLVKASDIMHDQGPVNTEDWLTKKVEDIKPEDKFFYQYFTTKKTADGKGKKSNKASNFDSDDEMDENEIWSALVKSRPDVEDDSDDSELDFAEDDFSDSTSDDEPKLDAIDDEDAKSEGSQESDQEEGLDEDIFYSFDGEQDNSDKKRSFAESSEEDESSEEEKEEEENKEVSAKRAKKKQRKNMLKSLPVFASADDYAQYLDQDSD
# [7] = molecular target: Ribosome biogenesis protein YTM1 (UniProt Q12024); assay: as above
# Chain of Ribosome biogenesis protein YTM1 (Q12024 whole entry): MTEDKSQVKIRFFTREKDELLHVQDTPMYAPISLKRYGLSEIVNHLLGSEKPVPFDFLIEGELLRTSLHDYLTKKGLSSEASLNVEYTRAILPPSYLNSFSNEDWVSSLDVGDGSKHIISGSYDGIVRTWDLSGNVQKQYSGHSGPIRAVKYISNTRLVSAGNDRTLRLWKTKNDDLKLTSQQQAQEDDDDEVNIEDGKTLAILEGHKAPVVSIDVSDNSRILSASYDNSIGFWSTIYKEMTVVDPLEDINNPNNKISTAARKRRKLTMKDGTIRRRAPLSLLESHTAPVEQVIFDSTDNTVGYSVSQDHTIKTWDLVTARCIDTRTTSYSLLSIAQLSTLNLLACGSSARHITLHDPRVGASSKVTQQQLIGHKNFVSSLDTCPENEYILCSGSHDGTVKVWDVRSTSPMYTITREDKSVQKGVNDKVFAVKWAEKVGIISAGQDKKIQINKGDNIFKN
# RuvB-like protein 2 = RuvB-like protein 2 (UniProt Q12464); assay: as above
# Chain of RuvB-like protein 2 (Q12464 whole entry): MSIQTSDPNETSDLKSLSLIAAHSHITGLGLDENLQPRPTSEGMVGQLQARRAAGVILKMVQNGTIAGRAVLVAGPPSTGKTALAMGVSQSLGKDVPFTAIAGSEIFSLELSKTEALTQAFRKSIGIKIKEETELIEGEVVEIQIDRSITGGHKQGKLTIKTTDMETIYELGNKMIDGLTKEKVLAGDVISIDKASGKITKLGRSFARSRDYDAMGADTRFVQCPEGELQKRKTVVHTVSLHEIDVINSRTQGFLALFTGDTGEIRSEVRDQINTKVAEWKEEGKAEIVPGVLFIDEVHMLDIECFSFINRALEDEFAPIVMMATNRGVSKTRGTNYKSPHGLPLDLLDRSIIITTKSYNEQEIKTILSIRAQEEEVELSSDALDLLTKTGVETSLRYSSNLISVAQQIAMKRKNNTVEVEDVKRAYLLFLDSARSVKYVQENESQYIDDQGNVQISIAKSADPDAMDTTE
# [8] = molecular target: Small ribosomal subunit protein RACK1 (UniProt P38011); assay: as above
# Chain of Small ribosomal subunit protein RACK1 (P38011 whole entry): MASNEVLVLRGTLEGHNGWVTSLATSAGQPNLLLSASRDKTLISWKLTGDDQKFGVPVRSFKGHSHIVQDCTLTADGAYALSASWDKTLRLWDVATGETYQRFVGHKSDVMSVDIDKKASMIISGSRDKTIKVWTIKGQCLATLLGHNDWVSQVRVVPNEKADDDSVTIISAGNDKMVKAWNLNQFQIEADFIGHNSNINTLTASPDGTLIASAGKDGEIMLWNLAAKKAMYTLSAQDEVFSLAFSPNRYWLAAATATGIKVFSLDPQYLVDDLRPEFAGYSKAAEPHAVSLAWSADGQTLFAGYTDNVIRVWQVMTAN
# [9] = molecular target: Small ribosomal subunit protein uS10 (UniProt P38701); assay: as above
# Chain of Small ribosomal subunit protein uS10 (P38701 whole entry): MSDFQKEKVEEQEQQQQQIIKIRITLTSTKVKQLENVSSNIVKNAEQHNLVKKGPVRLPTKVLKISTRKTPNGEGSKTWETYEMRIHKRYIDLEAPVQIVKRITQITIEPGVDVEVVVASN
# [10] = molecular target: Small ribosomal subunit protein uS5 (UniProt P25443); assay: as above
# Chain of Small ribosomal subunit protein uS5 (P25443 whole entry): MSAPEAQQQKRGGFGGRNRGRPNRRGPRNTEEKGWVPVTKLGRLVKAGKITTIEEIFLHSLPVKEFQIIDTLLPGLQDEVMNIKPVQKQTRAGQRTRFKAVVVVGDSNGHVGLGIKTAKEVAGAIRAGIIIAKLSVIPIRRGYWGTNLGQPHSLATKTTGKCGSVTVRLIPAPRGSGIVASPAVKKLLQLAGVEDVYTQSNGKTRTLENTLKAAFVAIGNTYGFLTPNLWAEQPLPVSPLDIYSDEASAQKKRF
# [11] = molecular target: Small ribosomal subunit protein eS12 (UniProt P48589); assay: as above
# [12] = molecular target: Small ribosomal subunit protein eS25A (UniProt Q3E792); assay: as above
# Chain of Small ribosomal subunit protein eS25A (Q3E792 whole entry): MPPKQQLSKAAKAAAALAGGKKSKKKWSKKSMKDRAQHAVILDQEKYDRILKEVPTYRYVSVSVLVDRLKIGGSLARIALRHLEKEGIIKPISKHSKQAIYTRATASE
# [13] = molecular target: Small ribosomal subunit protein eS28A (UniProt Q3E7X9); assay: cross-link between two proteins
# Chain of Small ribosomal subunit protein eS28A (Q3E7X9 whole entry): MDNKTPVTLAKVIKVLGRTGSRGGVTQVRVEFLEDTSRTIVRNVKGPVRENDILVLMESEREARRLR
# [14] = molecular target: Small ribosomal subunit protein uS11B (UniProt P39516); assay: cross-link between two proteins; cross-linking mass spectrometry
# [15] = molecular target: Small ribosomal subunit protein uS7 (UniProt P26783); assay: as above
# [16] = molecular target: Succinate--CoA ligase [ADP-forming] subunit alpha, mitochondrial (UniProt P53598); assay: as above
# Chain of Protein transport protein SBH2 (P52871 whole entry): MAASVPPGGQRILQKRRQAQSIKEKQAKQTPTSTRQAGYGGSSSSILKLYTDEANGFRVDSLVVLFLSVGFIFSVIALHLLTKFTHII
# Chain of Proteasome subunit alpha type-6 (P40302 whole entry): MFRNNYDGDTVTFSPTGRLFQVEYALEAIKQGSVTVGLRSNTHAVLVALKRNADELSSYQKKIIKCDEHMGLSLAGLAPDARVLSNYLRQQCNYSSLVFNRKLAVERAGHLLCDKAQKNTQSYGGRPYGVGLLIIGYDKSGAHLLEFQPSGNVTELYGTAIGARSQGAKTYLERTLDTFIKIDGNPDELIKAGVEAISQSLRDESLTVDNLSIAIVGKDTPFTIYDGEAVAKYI
# Chain of Small ribosomal subunit protein eS28B, P0C0X0 (P0C0X0 whole entry): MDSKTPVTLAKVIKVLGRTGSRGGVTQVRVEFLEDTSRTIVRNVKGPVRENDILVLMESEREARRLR
# Chain of Proteasome subunit beta type-3 (P25451 whole entry): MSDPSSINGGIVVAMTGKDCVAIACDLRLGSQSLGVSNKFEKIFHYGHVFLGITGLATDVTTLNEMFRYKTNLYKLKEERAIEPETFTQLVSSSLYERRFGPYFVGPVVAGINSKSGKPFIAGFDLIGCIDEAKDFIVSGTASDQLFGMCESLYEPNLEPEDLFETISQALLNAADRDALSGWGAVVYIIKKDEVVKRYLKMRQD
# Chain of Proteasome subunit alpha type-3 (P23638 whole entry): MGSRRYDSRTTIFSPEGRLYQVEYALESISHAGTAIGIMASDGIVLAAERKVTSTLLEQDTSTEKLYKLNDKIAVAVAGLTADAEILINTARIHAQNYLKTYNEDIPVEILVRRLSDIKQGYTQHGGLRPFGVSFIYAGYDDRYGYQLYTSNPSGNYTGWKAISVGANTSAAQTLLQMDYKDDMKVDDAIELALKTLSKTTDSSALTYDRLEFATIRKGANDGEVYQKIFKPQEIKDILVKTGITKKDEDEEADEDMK
substance,measurement,setting,value
"Proteasome subunit beta type-4, P22141",listed as a hit,[1],yes
same,listed as a hit,[2],yes
"Probable proteasome subunit alpha type-7, P21242",listed as a hit,[3],yes
"Sec sixty-one protein homolog, P38353",listed as a hit,[4],yes
"rRNA processing protein RCL1, Q08096",listed as a hit,[5],yes
"Nucleolar complex protein 2, P39744",listed as a hit,[6],yes
"rRNA biogenesis protein RRP5, Q05022",listed as a hit,[6],yes
"Pescadillo homolog, P53261",listed as a hit,[7],yes
"Ribosome biogenesis protein ERB1, Q04660",listed as a hit,[7],yes
"RuvB-like protein 1, Q03940",listed as a hit,RuvB-like protein 2,yes
"Small ribosomal subunit protein uS3, P05750",listed as a hit,[8],yes
same,listed as a hit,[9],yes
same,listed as a hit,[10],yes
"Ubiquitin-ribosomal protein eS31 fusion protein, P05759",listed as a hit,[11],yes
"Small ribosomal subunit protein uS7, P26783",listed as a hit,[12],yes
same,listed as a hit,[13],yes
"Small ribosomal subunit protein eS26A, P39938",listed as a hit,[13],yes
"Small ribosomal subunit protein eS1B, P23248",listed as a hit,[14],yes
"Small ribosomal subunit protein eS21A, P0C0V8",listed as a hit,[10],yes
"Small ribosomal subunit protein eS28B, P0C0X0",listed as a hit,[15],yes
"Succinate--CoA ligase [ADP-forming] subunit beta, mitochondrial, P53312",listed as a hit,[16],yes
